Test results from ChEMBL document CHEMBL1961873, “Compounds: GSK PKIS; Assays: Nanosyn kinase panel” (2012).

Each molecule was assayed against T1, Rhodopsin kinase GRK7 (Homo sapiens) (UniProt Q8WTQ7). Conditions: at 1 µM.
T1 sequence (whole entry): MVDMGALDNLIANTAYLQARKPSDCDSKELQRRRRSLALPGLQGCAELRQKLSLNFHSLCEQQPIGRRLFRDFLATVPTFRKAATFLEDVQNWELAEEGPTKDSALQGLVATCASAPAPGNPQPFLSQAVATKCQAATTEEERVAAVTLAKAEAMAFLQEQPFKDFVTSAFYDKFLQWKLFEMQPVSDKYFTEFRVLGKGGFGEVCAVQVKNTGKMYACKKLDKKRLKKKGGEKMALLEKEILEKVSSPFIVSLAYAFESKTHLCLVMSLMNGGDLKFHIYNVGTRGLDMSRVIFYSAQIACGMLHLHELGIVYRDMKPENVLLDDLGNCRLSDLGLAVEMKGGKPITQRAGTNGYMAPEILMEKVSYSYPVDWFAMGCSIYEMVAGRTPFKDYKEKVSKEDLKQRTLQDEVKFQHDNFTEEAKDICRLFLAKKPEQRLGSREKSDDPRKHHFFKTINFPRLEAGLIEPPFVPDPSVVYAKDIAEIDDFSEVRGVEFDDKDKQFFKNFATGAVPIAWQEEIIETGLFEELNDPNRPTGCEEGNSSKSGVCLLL
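Further: mean percent inhibition of GRK7, profiled as part of the GSK PKIS screen.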

SMILES | inhibition [%]
COc1ccccc1Nc1ncc(-c2ccccc2)o1 | 2.31
CN(C)c1cc2c(Nc3ccc4nc(Cc5ccccc5)[nH]c4c3)ncnc2cn1 | 22.6
CCn1c(-c2nonc2N)nc2c(N3CCCC3)nccc21 | 0.27
CC1=C(C(=O)Nc2ccc3[nH]ncc3c2)C(c2ccc3ccccc3c2)CC(=O)N1 (stereo not drawn) | 4.56
CNC(=O)c1cncc(/C=C/c2c(Cl)cccc2Cl)c1 | 8.22
Cc1ccc(NC(=O)c2ccnc(N3CCCC3)c2)cc1-c1ccc(C(=O)NCC2CC2)cc1 | 10.4
NS(=O)(=O)c1ccc(N/N=C2\C(=O)Nc3ccc(C(=O)NCCc4c[nH]cn4)cc32)cc1 | 7.5
O=C1NC(=O)C(N2CCc3ccccc32)=C1c1ccc(Cl)cc1 | 7.76
CCn1c(-c2nonc2N)nc2c(C#CC(C)(C)O)nc(CN3CCCC3)cc21 | 3.4
COc1cc2ncn(-c3cc(OCc4ccccc4C(F)(F)F)c(C(N)=O)s3)c2cc1OC | 6.72
Nc1nc(-c2ccccn2)c(-c2ccc3ncccc3n2)s1 | -0.58
O=C1NC(=O)C(c2ccccc2Cl)=C1Nc1cccc(O)c1 | -6.28
O=C(Nc1n[nH]c2nc(-c3ccco3)c(Br)cc12)C1CC1 | 4.09
COc1ccc(-c2ccncc2)cc1C(N)=O | 2.23
Nc1ncnc2occ(-c3ccc(NC(=O)Nc4cc(C(F)(F)F)cc(C(F)(F)F)c4)cc3)c12 | -8.6
Cc1nn(C)c2cc(N(C)c3ccnc(Nc4cccc(S(N)(=O)=O)c4)n3)ccc12 | 10.5
[O-][S+]1CCN(Cc2ccc(-c3ccc4ncnc(Nc5ccc(OCc6ccccc6)c(F)c5)c4c3)o2)CC1 | -0.58

SMILES | inhibition [%]
Cn1cc(C=C2C(=O)Nc3cccnc32)c2ccccc21 | 10.6
CC1=C(C(=O)Nc2ccc3[nH]ncc3c2)C(c2ccc(Cl)c(Cl)c2)CC(=O)N1 (stereo not drawn) | -5.21
NC(=O)c1cccc(Nc2nccc(Nc3cccc4[nH]ncc34)n2)c1 | 5.88
CS(=O)(=O)CCNCc1ccc(-c2ccc3ncnc(Nc4ccc(OCc5cccc(F)c5)c(C(F)(F)F)c4)c3c2)o1 | 8.92
Nc1nc(-c2ccc3c(c2)C(=Cc2cc(Br)c(O)c(Br)c2)C(=O)N3)cs1 | 22.8
CC(=O)Nc1cccc(C#Cc2cncnc2Nc2ccc(OCc3cccc(F)c3)c(Cl)c2)n1 | 11.2
Fc1cccc(COc2ccc(Nc3ncnc4sc(-c5cccs5)cc34)cc2Cl)c1 | -0.21
CN1CCC(C(=O)Nc2n[nH]c3nnc(-c4ccccc4)cc23)CC1 | 15.6
COc1cc2ncn(-c3cc(O[C@H](C)c4ccccc4Cl)c(C(N)=O)s3)c2cc1OC | 10.8
COc1cc2ncn(-c3cc(O[C@@H](C)c4ccccc4Cl)c(C(N)=O)s3)c2cc1OC | 4.64
NC(=O)c1ccc(-c2nc(-c3ccccn3)c(-c3ccc4c(c3)OCO4)[nH]2)cc1 | 6.3
CC(C)=Cc1cccc2c1/C(=N/Nc1ccc(S(N)(=O)=O)cc1)C(=O)N2 | -0.7
COC(=O)Nc1nc2cc(Oc3ccc(NC(=O)Nc4cccc(C(=O)O)c4)cc3)ccc2[nH]1 | -3.21
N#Cc1c(NC(=O)c2cccc3ccccc23)sc2c1CCCC2 | 6.83
Fc1cccc(COc2ccc(Nc3ncnc4cc(-c5ccc[nH]5)sc34)cc2Cl)c1 | 13.6
COc1cc2c(cc1Nc1nc(N3CCc4ccccc43)c3cc[nH]c3n1)N(C(=O)CN(C)C)CC2 | -6.08
